PubChem BioAssay (NCATS)
Records with an inconclusive call do not appear. Entries that show only a call come without a potency. Calls of active or inactive are those of the source. Unless noted, calls follow the shape of the dose curve; as a rule, active = well fitted curve in the direction sought with a large enough effect; inconclusive = small, poorly fitted or top-dose-only effect, or another doubt; inactive = no such curve, though single readings can be large; an effect the other way counts as inactive or inconclusive.

Columns and labels:
[1] = molecular target: Glutathione peroxidase 1 (Homo sapiens) (UniProt P07203); assay: Primary qHTS Assay for Inhibitors of Recombinant Selenoprotein Glutathione Peroxidase 1 (GPX1) (AID 1845191); also: nearly all actives have a fitted effect of over 65% in size
Outline: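 10 nM GPX1 + cpd, 30 min RT; start w/ 1 mM GSH, 0.5 mM cumene hydroperoxide, 0.5 mM NADPH, 100 nM GR, 0.01% BSA; buffer 50 mM Tris-HCl pH 7.5, 2 mM EDTA, 150 mM NaCl; Fl 340/450, 0 & 15 min.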

[2] = molecular target: Phospholipid hydroperoxide glutathione peroxidase GPX4 (Homo sapiens) (UniProt P36969); assay: Primary qHTS Assay for Inhibitors of Recombinant Selenoprotein Glutathione Peroxidase 4 (GPX4) (AID 1845192); also: nearly all actives have a fitted effect of over 65% in size
Outline: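 NADPH consumption, followed by fluorescence at 340/450 nm between 0 and 15 min, reports GPX4 activity via coupled glutathione reductase (100 nM). Enzyme 200 nM was pre-exposed to compound 30 min; 0.5 mM cumene hydroperoxide and 1 mM GSH served as substrates.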

[3] = molecular target: Luciferin 4-monooxygenase (Photinus pyralis) (UniProt P08659); assay: Primary firefly luciferase (FLuc) qHTS assay for identification of artifact compounds. (AID 1845220); also: nearly all actives have a fitted effect of over 60% in size
Outline: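 Compounds sat 15 min at room temperature with 10 uM luciferin and 10 uM ATP (pH 7.6 Tris acetate). Firefly luciferase (10 nM final) was then added, and luminescence was read 5 min later. Data normalized to no-enzyme and DMSO controls were Hill-fitted.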

[4] = test system: Nanoluciferase (engineered Oplophorus gracilirostris luciferase); assay: Primary Nanoluciferase (NLuc) qHTS assay for identification of artifact compounds. (AID 1845222); also: series mostly up to about 54 µM
Outline: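 Luminescence from secreted NLuc (filtered, 1:55-diluted S16 cell medium) read 5 min after Nano-Glo substrate; compounds preincubated 15 min, RT. Hill fits of inhibition normalized to DMSO and no-enzyme.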

[5] = Primary redox qHTS assay for identification of artifact compounds. (AID 1845223)
Outline: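 Amplex Red (25 uM) and HRP (250 mU/mL) in HBSS, with compounds for 15 min, then 250 uM DTT for 30 min, room temperature, dark. Fluorescence 525/598 nm read; normalized to DMSO and 10 uM DA3003; Hill fit.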

[6] = Primary fluorescence-based thiol-reactive (MSTI) qHTS assay for identification of artifact compounds. (AID 1845221);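 also: series mostly up to about 54 µM; thiol-reactive compounds lower the probe fluorescence signal; nearly all actives have a fitted effect of over 65% in size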
Outline: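 Compounds were incubated 1 h at room temperature in the dark with the MSTI probe (4 uM) in PBS pH 7.4, 2% DMSO. Signals were normalized between Acetyl-MSTI and MSTI.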

[7] = qHTS drug screen for cell cycle checkpoint inhibitors in PARPi-resistant BRCA-mutant ovarian cancer cell lines. (AID 1963452; calls by dose curve; also: potency is read from the fitted curve at half-maximal effect); details: PEO1/OlaR viability, CellTiter-Glo luminescence, 96 h; for Z-AUC: stronger effect = lower value
Outline: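 PEO1, PEO4 and PEO1/OlaR ovarian cancer cells, 600 per well, exposed 96 h at 37C to a dilution series. Viability read by CellTiter-Glo luminescence, normalized to DMSO and empty wells; activity summarized as Z-AUC.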

Sequence of Glutathione peroxidase 1 (Homo sapiens) (P07203 whole entry, looked up): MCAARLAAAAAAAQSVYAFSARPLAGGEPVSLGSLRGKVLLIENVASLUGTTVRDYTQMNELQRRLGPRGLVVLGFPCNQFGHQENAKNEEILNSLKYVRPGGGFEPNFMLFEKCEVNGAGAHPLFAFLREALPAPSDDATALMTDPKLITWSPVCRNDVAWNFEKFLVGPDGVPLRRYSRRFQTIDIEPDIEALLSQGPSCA
Sequence of Phospholipid hydroperoxide glutathione peroxidase GPX4 (Homo sapiens) (P36969 whole entry, looked up): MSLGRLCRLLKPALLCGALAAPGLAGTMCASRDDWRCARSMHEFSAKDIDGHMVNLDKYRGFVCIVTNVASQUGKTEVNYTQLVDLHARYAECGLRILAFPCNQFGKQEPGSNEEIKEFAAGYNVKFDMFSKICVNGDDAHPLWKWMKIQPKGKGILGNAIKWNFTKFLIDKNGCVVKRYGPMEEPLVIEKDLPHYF

Structure (SMILES)	Potency [1]	Potency [2]	Potency [3]	Potency [4]	Potency [5]	Potency [6]	Potency [7]	Z-AUC ([7]; measured here: PEO1 parental Z-AUC)	Z-AUC ([7]; measured here: PEO4 Z-AUC)
CC(=O)NC(C(=O)OC1CCC(C)(C)C2CC=C3C(=O)OCC3(O)C12C)C(C)C (configuration not stated)	inactive	inactive	inactive	inactive	inactive	–	–	–	–
CC(=O)N(O)CCCCCN1C(=O)CCC1=O	inactive	inactive	inactive	inactive	inactive	–	–	–	–
COC(=O)C1=CO[C@@H](O[C@@H]2O[C@H](CO)[C@@H](O)[C@H](O)[C@H]2O)[C@@H]2[C@@H](C(=O)OC)[C@@H](O)C(O)[C@H]12 (some centres not stated)	inactive	inactive	inactive	inactive	inactive	–	–	–	–
C=C1CCC2C(C)(C(=O)O)CC(O)CC2(C)C1CC/C(C)=C/C(=O)O (configuration not stated)	inactive	inactive	inactive	inactive	inactive	–	–	–	–
COc1cc(COC2OC(CO)C(O)C(O)C2O)cc(OC)c1O (configuration not stated)	inactive	inactive	inactive	inactive	inactive	–	–	–	–
COc1cc(/C=C/CO)ccc1O[C@@H]1O[C@H](CO)[C@@H](O)[C@H](O)[C@H]1O	inactive	inactive	inactive	inactive	inactive	–	–	–	–
OCC1=CC[C@@H]2C=CO[C@@H](O[C@@H]3O[C@H](CO)[C@@H](O)[C@H](O)[C@H]3O)[C@H]12	inactive	inactive	inactive	inactive	inactive	–	–	–	–
O=C1Nc2ccc(O)cc2O[C@H]1O[C@@H]1O[C@H](CO)[C@@H](O)[C@H](O)[C@H]1O	inactive	inactive	inactive	inactive	inactive	–	–	–	–
C[C@@H]1C[C@H](O[C@@H]2O[C@H](CO[C@@H]3OC[C@](O)(CO)[C@H]3O)[C@@H](O)[C@H](O)[C@H]2O)CC(C)(C)[C@H]1/C=C/[C@@H](C)O	inactive	inactive	inactive	inactive	inactive	–	–	–	–
COc1cc2c(cc1O)C1(OC)Cc3ccc4c(c3C1N(C)CC2)OCO4 (configuration not stated)	inactive	inactive	inactive	inactive	inactive	–	–	–	–
COc1ccc(/C=C/C(=O)O[C@@H]2[C@@H](O)[C@H](C)O[C@@H](OC3C4C=COC(O[C@@H]5O[C@H](CO)[C@@H](O)[C@H](O)[C@H]5O)C4C4(CO)OC34)[C@@H]2O)cc1OC (some centres not stated)	inactive	inactive	inactive	inactive	inactive	–	–	–	–
COC1=Cc2c(nc3n(c2=O)C(C)C(=O)NC3(O)C(C)C)OC=C1 (configuration not stated)	inactive	inactive	inactive	inactive	inactive	–	–	–	–
CC1CCC23COC(=O)C2=CC(O)CC3C1(C)CCC1=CC(=O)OC1O (configuration not stated)	inactive	inactive	inactive	inactive	inactive	–	–	–	–
CC1CCC2C(C)(C)C(O)CCC2(C)C12Cc1c(O)cc3c(c1O2)CN=C3N (configuration not stated)	inactive	inactive	inactive	inactive	inactive	–	–	–	–
CC(=O)c1c(C)cc(O)cc1O[C@@H]1O[C@H](CO)[C@@H](O)[C@H](O)[C@H]1O	inactive	inactive	inactive	inactive	inactive	–	–	–	–
COc1cc(C(O)C(CO)Oc2ccc(CCCO[C@@H]3O[C@@H](C)[C@H](O)[C@@H](O)[C@H]3O)cc2OC)ccc1O (some centres not stated)	inactive	inactive	inactive	inactive	inactive	–	–	–	–
CC(=O)OC1C(O)C(C)=C(CCC(C)CC(=O)O)C2(C)CCCC(C)(C)C12 (configuration not stated)	inactive	inactive	–	inactive	–	inactive	–	–	–
O=C1C[C@@H](c2ccc(O)cc2)Oc2cc(O)ccc21	inactive	inactive	–	inactive	inactive	inactive	–	–	–
COc1cc(N2CCC(N(C)C)CC2)ccc1Nc1ncc(Cl)c(Nc2ccccc2P(C)(C)=O)n1	inactive	inactive	inactive	inactive	inactive	–	436 nM (active)	-1.75	-1.64
